A short description of assay [1]: qHTS assay to identify small molecule antagonists of the estrogen related receptor (ERR) signaling pathway from Tox21 library - cell viability counter screen (AID 1224834). Also: nearly all actives have a fitted effect of over 30% in size. In outline: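 ERR reporter cells were plated 6 h before compound addition, then exposed to test compounds in DMSO for 17.5 h at 37 C. Viability was read as CellTiter-Fluor fluorescence after a 30-minute incubation at 37 C.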

The target in assay [2] is Luciferin 4-monooxygenase (Photinus pyralis) (UniProt P08659). Kind of assay: qHTS assay to identify small molecule inhibitors of firefly luciferase (AID 1224835). Also: nearly all actives have a fitted effect of over 25% in size. Also: potency is read from the fitted curve at half-maximal effect. The method in brief:
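Biochemical qHTS: compounds run as interplate titrations against purified firefly enzyme, with D-luciferin and ATP each at its KM concentration. Light output recorded by CCD imaging.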

The nature of assay [3]: qHTS assay to identify small molecule agonists of the constitutive androstane receptor (CAR) signaling pathway - cell viability counter screen (AID 1224836). Also: nearly all actives have a fitted effect of over 45% in size. The method in brief:
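Cells were seeded and incubated 4 hrs. Compounds were added across 15 concentrations together with PK11195 at 0.75 uM final. Plates were incubated 23 hrs at 37 C. CellTiter-Fluor was added and fluorescence measured.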
In general terms: qHTS replaces the single test concentration by a dilution series.

The nature of assay [4]: qHTS assay to identify small molecule antagonists of the constitutive androstane receptor (CAR) signaling pathway - cell viability counter screen (AID 1224837). Also: nearly all actives have a fitted effect of over 45% in size. In outline:
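HepG2 cells stably expressing hCAR and a CYP2B6-2.2kb reporter were plated and pre-incubated 4 hr at 37 C/5% CO2, then given compounds at 15 concentrations plus 50 nM CITCO (final). After 23 hr, viability was read by CellTiter-Fluor fluorescence.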

The target of assay [5] is Nuclear receptor subfamily 1 group I member 3 (Homo sapiens) (UniProt Q14994). Kind of assay: qHTS assay to identify small molecule antagonists of the constitutive androstane receptor (CAR) signaling pathway (AID 1224838). Also: nearly all actives have a fitted effect of over 40% in size. In outline:
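HepG2 cells stably co-transfected with hCAR and a CYP2B6-2.2kb luciferase reporter were seeded 4 h before compound addition at 15 concentrations. Cells were stimulated with 50 nM CITCO (final) for 24 h at 37 C; luciferase luminescence was then read.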

Assay [6] is described as follows: qHTS assay to identify small molecule antagonists of the estrogen related receptor signaling pathway with the pleiotropic PPARgamma coactivator (PGC) from Tox21 10K library - cell viability counter screen (AID 1224840; active = well fitted cell-killing curve with a large enough effect in the repeat runs, not every such curve was filed as active; also: nearly all actives have a fitted effect of over 40% in size). The method in brief: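 PGC/ERR cells were seeded at 2,000 cells/well and left 6 hours at 37 C/5% CO2 before pin-tool addition of compounds in DMSO. After 17.5 hours at 37 C, CellTiter-Fluor was added and fluorescence read 30 minutes later.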

Assay [7] is described as follows: qHTS assay to identify small molecule antagonists of the estrogen related receptor signaling pathway with the pleiotropic PPARgamma coactivator (PGC) from Tox21 10K library (AID 1224841; call rule not given here; also: actives are mostly falling curves and most rising ones were filed inactive; nearly all actives have a fitted effect of over 50% in size). In outline: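 PGC/ERR reporter cells were seeded at 2,000 cells/well and held 6 hours at 37 C/5% CO2 before pin-tool addition of compounds in DMSO. After 18 hours at 37 C, One-Glo was added and luminescence read after 30 minutes at room temperature.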

Assay [8] can be described thus: qHTS assay to identify small molecule agonists of the estrogen related receptor signaling pathway with the pleiotropic PPARgamma coactivator (PGC) from Tox21 10K library (AID 1224842). Also: nearly all actives have a fitted effect of over 15% in size. Also: potency is read from the fitted curve at half-maximal effect. In outline:
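PGC/ERR reporter cell line, 2,000 cells per well, incubated 6 h at 37 C before 23 nL compound in DMSO was added. After 18 h at 37 C, One-Glo luminescence read following 30 min at room temperature.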

Assay [9] addresses Thyrotropin receptor (Homo sapiens) (UniProt P16473). Kind of assay: qHTS assay to identify small molecule agonists of the thyroid stimulating hormone receptor (TSHR) signaling pathway (AID 1224843; calls by dose curve; also: nearly all actives have a fitted effect of over 45% in size). In outline: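 TSHR-HEK293 cells in agonist mode, 30 min room-temperature step, then cAMP measured by competitive HTRF (cAMP-d2 with anti-cAMP cryptate) after 1 h at room temperature. Tested at 15 concentrations in triplicate.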

The nature of assay [10]: qHTS assay to identify small molecule agonists of the hypoxia (HIF-1) signaling pathway - cell viability counter screen (AID 1224844; calls by dose curve; also: nearly all actives have a fitted effect of over 50% in size). In outline: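 HRE-bla ME-180 cells in medium with 0.5% dialyzed FBS were preincubated 5 hrs at 37C, exposed to compounds for 17 hrs, then viability was read as CellTiter-Glo luminescence after 30 min at room temperature, in the reporter wells.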

Assay [11] in a line: qHTS assay to identify small molecule agonists of H2AX (AID 1224845; active = well fitted activation curve with a large enough effect in the signal ratio in the repeat runs, not every such curve was filed as active; the % refers to the signal ratio). In outline:
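Wild-type CHO-K1 cells, plated overnight, exposed 3hr at 37C to 15 concentrations (0.76% DMSO final). Lysed, then HTRF anti-pH2AX (S139) cryptate and anti-H2AX-d2 antibodies, 24 hr room temperature; 665/620 nm emission read.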

The nature of assay [12]: qHTS assay to identify small molecule agonists of the hypoxia (HIF-1) signaling pathway (AID 1224846; active = well fitted activation curve with a large enough effect in the signal ratio in the repeat runs, not every such curve was filed as active; the % refers to the signal ratio). In outline:
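HRE-bla ME-180 cells (beta-lactamase reporter under hypoxia response element) were plated at 2,000 cells/well in medium with 0.5% dialyzed FBS, rested 5 hrs, then given compounds in DMSO for 17 hrs at 37C, 5% CO2. Reporter induction was read with CCF4-AM FRET substrate.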

Assay [13] in a line: qHTS assay to identify small molecule antagonists of the estrogen related receptor (ERR) signaling pathway from Tox21 library (AID 1224848). Also: nearly all actives have a fitted effect of over 50% in size. The method in brief: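 ERR reporter cell line (from NTP) seeded 2,000 cells/well, rested 6 h at 37 C/5% CO2, then pin-dosed with compounds in DMSO. After 18 h at 37 C, ONE-Glo added; luminescence read after 30 min at room temperature.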

The nature of assay [14]: qHTS assay to identify small molecule agonists of the estrogen related receptor (ERR) signaling pathway from Tox21 library (AID 1224849; calls by dose curve; also: nearly all actives have a fitted effect of over 15% in size). Particulars: ERR reporter cell line, ONE-Glo luciferase, 18 h; at 92.4 µM (top of the series) unless noted. The method in brief: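 ERR reporter cell line (NTP) seeded, rested 6 h at 37 C/5% CO2, then pinned with Tox21 compounds in DMSO. After 18 h at 37 C, ONE-Glo luciferase luminescence was read following 30 min at room temperature.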

Assay [15] is described as follows: qHTS RealTime-Glo MT Cell Viability Assay in HepG2 cells - 24 hour (AID 1224867). Also: nearly all actives have a fitted effect of over 50% in size. The method in brief: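 Compound treatment began 5 h after plating HepG2 cells (600/well) with NanoLuc luciferase and prosubstrate. Plates stayed at 37 C for 40 h; luminescence was captured at six time points, 0 h through 40 h.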
Assay [16] is described as follows: qHTS RealTime-Glo MT Cell Viability Assay in HEK293 cells - 32 hour (AID 1224868). In outline: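 Quantitative high-throughput screen of the Tox21 10K library in HEK293: cells and RealTime-Glo reagents plated together, compound added at 5 h, luminescence monitored through 40 h at 37 C.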
Assay [17] is described as follows: A CellTox Green Cytotoxicity Assay to monitor cytotoxicity in HEK293 cells - 0 hour (AID 1224869). Also: nearly all actives have a fitted effect of over 50% in size. In outline:
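HEK293 cells premixed with CellTox Green dye were seeded at 600 cells/well and left 5 h at 37 C/5% CO2 before pin transfer of 23 nL compound in DMSO. Fluorescence from dye bound to dead-cell DNA was read during 40 h treatment.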

Assay [18] can be described thus: qHTS RealTime-Glo MT Cell Viability Assay in HepG2 cells - 40 hour (AID 1224870). Also: nearly all actives have a fitted effect of over 50% in size. In outline: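 HepG2 cells (600/well) mixed with RealTime-Glo MT reagent, settled 5 h at 37 C/5% CO2 before compound addition. Nonlytic NanoLuc luminescence from viable-cell prosubstrate reduction read repeatedly during 40 h treatment at 37 C.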
Assay [19] in a line: qHTS assay to identify small molecule agonists of H2AX - cell viability counter screen (AID 1224847; calls by dose curve; also: top concentration of the series differs between compounds; nearly all actives have a fitted effect of over 30% in size). In outline:
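Cytotoxicity counter screen in wild-type CHO-K1 cells: a 3 hr compound treatment at 37C across 15 concentrations, followed by CellTiter-Glo luminescence to gauge viable cells.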

Assay [20] has as its target Nuclear receptor subfamily 1 group I member 3 (Homo sapiens) (UniProt Q14994). Kind of assay: qHTS assay to identify small molecule agonists of the constitutive androstane receptor (CAR) signaling pathway (AID 1224839).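 Also: HepG2 cells stably carrying human CAR and a CYP2B6 luciferase reporter; nearly all actives have a fitted effect of over 15% in size.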 In outline: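 Cells were plated and incubated 4 hrs, then dosed with compounds at 15 concentrations. PK11195 was added to 0.75 uM final. After 24 hrs at 37 C, luciferase luminescence was measured.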

Structures are written as SMILES. Unmarked numbers belong to inactive results. Inconclusive results are not listed. The source made the active and inactive calls. Unless noted, calls follow the shape of the dose curve; as a rule, active = well fitted curve in the direction sought with a large enough effect in the repeat runs; inconclusive = weak or mixed curves; inactive = no such curve, though single readings can be large; an effect the other way counts as inactive or inconclusive.
% is scaled to controls: 0 for no effect and ±100 for the full control effect.

Nuclear receptor subfamily 1 group I member 3 (Homo sapiens), sequence (Q14994 whole entry, looked up): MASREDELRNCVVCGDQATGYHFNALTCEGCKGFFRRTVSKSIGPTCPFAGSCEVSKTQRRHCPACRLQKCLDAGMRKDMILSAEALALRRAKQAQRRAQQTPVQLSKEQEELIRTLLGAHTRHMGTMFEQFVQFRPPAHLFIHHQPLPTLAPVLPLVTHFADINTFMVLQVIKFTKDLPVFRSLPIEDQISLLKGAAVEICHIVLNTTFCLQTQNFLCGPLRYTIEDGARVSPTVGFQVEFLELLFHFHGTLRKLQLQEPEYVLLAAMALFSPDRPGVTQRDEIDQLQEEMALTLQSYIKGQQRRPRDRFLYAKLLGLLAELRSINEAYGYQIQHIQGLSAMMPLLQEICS
Luciferin 4-monooxygenase (Photinus pyralis), sequence (P08659 whole entry, looked up): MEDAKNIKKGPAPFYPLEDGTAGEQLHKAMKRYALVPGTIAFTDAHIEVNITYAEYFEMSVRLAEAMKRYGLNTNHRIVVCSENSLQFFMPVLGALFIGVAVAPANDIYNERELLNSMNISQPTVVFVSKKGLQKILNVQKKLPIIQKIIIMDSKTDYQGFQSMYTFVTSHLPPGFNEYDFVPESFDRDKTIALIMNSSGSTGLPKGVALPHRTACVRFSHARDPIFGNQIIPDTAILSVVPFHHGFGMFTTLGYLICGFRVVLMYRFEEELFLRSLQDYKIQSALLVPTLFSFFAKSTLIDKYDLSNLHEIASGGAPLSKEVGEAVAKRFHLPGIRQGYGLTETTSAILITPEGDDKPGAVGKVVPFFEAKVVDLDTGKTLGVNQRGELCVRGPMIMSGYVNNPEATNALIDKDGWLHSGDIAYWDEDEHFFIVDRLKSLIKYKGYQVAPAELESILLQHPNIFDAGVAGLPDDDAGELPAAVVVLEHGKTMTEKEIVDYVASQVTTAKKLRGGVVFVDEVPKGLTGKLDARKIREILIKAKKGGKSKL
Thyrotropin receptor (Homo sapiens), sequence (P16473 whole entry, looked up): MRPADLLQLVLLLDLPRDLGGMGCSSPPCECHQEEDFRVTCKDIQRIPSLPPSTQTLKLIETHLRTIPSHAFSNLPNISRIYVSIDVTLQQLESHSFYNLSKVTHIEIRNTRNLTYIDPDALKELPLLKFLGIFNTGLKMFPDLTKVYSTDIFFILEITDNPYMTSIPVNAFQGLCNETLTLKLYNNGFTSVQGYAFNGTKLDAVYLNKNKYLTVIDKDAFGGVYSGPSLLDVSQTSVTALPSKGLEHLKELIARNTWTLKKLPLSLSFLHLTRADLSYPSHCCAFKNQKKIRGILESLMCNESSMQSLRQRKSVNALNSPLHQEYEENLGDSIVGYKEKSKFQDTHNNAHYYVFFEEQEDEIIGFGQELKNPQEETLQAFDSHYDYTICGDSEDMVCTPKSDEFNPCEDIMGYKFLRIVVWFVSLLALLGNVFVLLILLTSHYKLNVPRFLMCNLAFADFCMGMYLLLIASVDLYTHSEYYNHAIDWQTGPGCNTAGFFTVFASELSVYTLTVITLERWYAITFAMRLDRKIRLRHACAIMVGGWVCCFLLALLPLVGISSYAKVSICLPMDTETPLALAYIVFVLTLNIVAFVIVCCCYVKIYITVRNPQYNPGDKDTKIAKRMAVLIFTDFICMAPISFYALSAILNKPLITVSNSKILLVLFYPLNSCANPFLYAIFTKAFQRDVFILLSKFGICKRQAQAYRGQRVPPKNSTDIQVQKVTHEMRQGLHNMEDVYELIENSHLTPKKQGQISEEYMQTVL

Turning to `CC(C)(C)c1ccc(OC(=O)c2ccccc2O)cc1`, the Potency entry in assay [1], in assay [3], in assay [4], in assay [5], in assay [6] and in assay [7] was “inactive” each time. Moreover, the Potency entry in assay [9], in [10], in [11], in [13], in [15] and in assay [16] was “inactive” each time. Besides, the Potency entry in [17] and in [18] was “inactive” in each case. For the same molecule, the Potency was 1.78 µM (active) in assay [2] and 10.9 µM (active) in assay [8]. The outcome in assay [12] was inactive. Moreover, the activity change, positive = activation in assay [14] was 132% (active).
Take `CN(C)Cc1ccccc1`: the Potency result in assay [1], in [2], in assay [3], in assay [4], in assay [6] and in assay [9] was “inactive” throughout. The Potency entry in [10], in assay [11], in assay [19], in [15], in assay [16] and in assay [17] was “inactive” throughout. Besides, the Potency entry in assay [18] is “inactive”. Besides, the molecule was called inactive in assay [12].
On to `C1CSCCS1`, for which the Potency result in [1], in [2], in [3], in [4], in assay [20] and in [6] was “inactive” each time. Moreover, the Potency result in [7], in assay [8], in assay [9], in assay [10], in assay [11] and in [19] was “inactive” in each case. In addition, the Potency result in assay [13], in assay [15], in assay [16], in [17] and in [18] was “inactive” in each case. The molecule was classed as inactive in assay [12]. Further, the activity change, positive = activation in assay [14] was 3.63%.
Turning to `C=CCCC=C`, the Potency entry in assay [1], in assay [2], in assay [3], in assay [4], in [6] and in assay [7] was “inactive” throughout. In addition, the Potency result in [19], in assay [13], in assay [15], in assay [16], in [17] and in [18] was “inactive” each time. Besides, in [12], the molecule was classed as inactive. Further, in assay [14], the activity change, positive = activation is 2.68%.
As to `CCCCCCCCCCCCCCCCOP(=O)([O-])OCC[N+](C)(C)C`, the Potency entry in [1], in [2], in [3], in [4], in assay [20] and in assay [6] was “inactive” in each case. The Potency entry in [7], in [8], in assay [9], in [10], in assay [11] and in [19] was “inactive” throughout. In addition, the Potency entry in [13], in assay [15], in [16], in [17] and in assay [18] was “inactive” throughout. Besides, the molecule was classed as inactive in assay [12].
Turning to `C[C@]12CCC(=O)C=C1CC[C@@H]1[C@@H]2CC[C@@]2(C)[C@H]1CC[C@]2(O)C(=O)CO`, the Potency entry in [1], in [2], in assay [3], in assay [4], in [6] and in assay [7] was “inactive” in each case. Also, the Potency result in assay [8], in assay [9], in assay [10], in [11], in [19] and in assay [15] was “inactive” each time. In addition, the Potency result in [16], in [17] and in [18] was “inactive” throughout. In addition, in [14], the activity change, positive = activation is -16% [at 42.5 µM].
In the case of `CCOC(=O)[C@H](CCc1ccccc1)N[C@@H](C)C(=O)N1Cc2cc(OC)c(OC)cc2C[C@H]1C(=O)O`, the Potency entry in assay [1], in assay [2], in assay [3], in assay [4], in assay [6] and in assay [10] was “inactive” throughout. In addition, the Potency entry in assay [11], in [19], in assay [15], in assay [16] and in assay [17] was “inactive” throughout. For the same molecule, the molecule was called inactive in assay [12].
As for `N#Cc1ccc(C(c2ccc(C#N)cc2)n2cncn2)cc1`, the Potency result in assay [1], in assay [2], in [3], in [4], in assay [6] and in [9] was “inactive” each time. The Potency result in assay [10], in [11], in assay [19], in assay [15], in assay [16] and in assay [17] was “inactive” in each case. For the same molecule, the Potency entry in assay [18] is “inactive”. Besides, the result in assay [12] was inactive.

The values are drawn from PubChem BioAssay (Tox21).
